# Results as given in PubChem BioAssay (Tox21).
# Values without a mark were called inactive. Entries that show only a call come without a potency. Calls of active or inactive are those of the source. Unless noted, calls come from the whole dose curve; as a rule, active = well fitted curve in the direction sought with a large enough effect in the repeat runs; inconclusive = weak or mixed curves; inactive = no such curve, though single readings can be large; an effect the other way counts as inactive or inconclusive.
# Assays:
# [1] = qHTS assay to test for compound auto fluorescence at 535 nm (green) in HEK293 cells (AID 720680)
# [2] = qHTS assay to test for compound auto fluorescence at 535 nm (green) in HEK293 cell free culture (AID 720682)
# Method in brief: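 Green-label autofluorescence (485 nm excitation, 535 nm emission) measured on compound added to cell-free culture medium (DMEM, 10% FBS). Output is expressed relative to fluorescein.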
# [3] = qHTS assay to test for compound auto fluorescence at 590 nm (red) in HEK293 cell free culture (AID 720683)
# Method in brief: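 Tox21 10K library compounds were pinned into cell-free DMEM with 10% FBS and fluorescence was read at excitation 540 nm. Activity is expressed as Rose Bengal sodium equivalency.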
# [4] = qHTS assay to test for compound auto fluorescence at 590 nm (red) in HepG2 cell free culture (AID 720684)
# Method in brief: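 Ex 540 / Em 590 nm read of compound in cell-free MEM (10% FBS). Rose Bengal sodium reference.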
# [5] = qHTS assay to test for compound auto fluorescence at 460 nm (blue) in HepG2 cell free culture (AID 720685)
# Method in brief: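 Cell-free plates of MEM plus 10% FBS received 23 nL compound or DMSO vehicle; blue-channel (405/460 nm) intensity scored against triamterene as reference fluorophore.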
# [6] = qHTS assay to test for compound auto fluorescence at 535 nm (green) in HepG2 cell free culture (AID 720686)
# [7] = qHTS assay to test for compound auto fluorescence at 460 nm (blue) in HepG2 cells (AID 720687)
# Method in brief: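 Cells (2,000/well in MEM with 10% FBS) attached overnight at 37 C, then were exposed to compound or DMSO for 1 hr at 37 C, 5% CO2. Fluorescence read at Ex/Em 405/460 nm, expressed as triamterene-equivalent signal.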
# [8] = molecular target: Glucocorticoid receptor (Homo sapiens) (UniProt P04150); test: qHTS assay to identify small molecule antagonists of the glucocorticoid receptor (GR) signaling pathway (AID 720692; active = well fitted inhibition curve with a large enough effect in the signal ratio in the repeat runs, not every such curve was filed as active; inconclusive = weak or mixed curves, or effect the other way; inactive = no such curve, though single readings can be large or run the other way; the % refers to the signal ratio)
# Method in brief: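 Inhibition of dexamethasone-driven (5 nM final) beta-lactamase expression was measured in GRE-reporter HeLa cells over 18 h at 37C. Fluorescence was read after 2 h with the B/G FRET substrate at room temperature.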
# [9] = qHTS assay to identify small molecule antagonists of the glucocorticoid receptor (GR) signaling pathway - cell viability counter screen (AID 720693); note: nearly all actives have a fitted effect of over 55% in size
# [10] = qHTS assay for identifying genotoxic compounds that show differential cytotoxicity against isogenic chicken DT40 cell lines with known DNA damage response pathways - wild type cell line (AID 743012); note: nearly all actives have a fitted effect of over 60% in size
# Method in brief: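 Viability by ATP luminescence (CellTiter-Glo, 30 min RT) after 40 h compound treatment at 37 C/5% CO2, using 300 parental DNA repair-proficient DT40 cells per well.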
# [11] = qHTS assay for identifying genotoxic compounds that show differential cytotoxicity against isogenic chicken DT40 cell lines with known DNA damage response pathways - Rad54/Ku70 mutant cell line (AID 743015); note: nearly all actives have a fitted effect of over 60% in size; note: potency is the fitted concentration of half-maximal effect
# [12] = qHTS assay to identify small molecule antagonists of the androgen receptor (AR) signaling pathway - cell viability counter screen (AID 743033; note: nearly all actives have a fitted effect of over 45% in size)
# [13] = molecular target: Androgen receptor (Homo sapiens) (UniProt P10275); test: qHTS assay to identify small molecule antagonists of the androgen receptor (AR) signaling pathway (AID 743035; active = well fitted inhibition curve with a large enough effect in the signal ratio in the repeat runs, not every such curve was filed as active; inconclusive = weak or mixed curves, or effect the other way; inactive = no such curve, though single readings can be large or run the other way; the % refers to the signal ratio; note: potency is the fitted concentration of half-maximal effect)
# Method in brief: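 Antagonist mode: AR-bla HEK293 cells co-treated with test compounds and agonist R1881 for 16 h at 37C, 5% CO2. Beta-lactamase activity read as FRET fluorescence after 2 h room-temperature substrate loading.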
# [14] = molecular target: Androgen receptor (Homo sapiens) (UniProt P10275); test: qHTS assay to identify small molecule agonists of the androgen receptor (AR) signaling pathway using the MDA cell line (AID 743040; note: nearly all actives have a fitted effect of over 20% in size; note: potency is the fitted concentration of half-maximal effect)
# Method in brief: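 Cell-based luciferase reporter: MDA-kb2, MMTV promoter (AR + GR response elements). 16 h compound exposure at 37C; ONE-Glo, 30 min RT, luminescence.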
# [15] = molecular target: Androgen receptor (Homo sapiens) (UniProt P10275); test: qHTS assay to identify small molecule antagonists of the androgen receptor (AR) signaling pathway using the MDA cell line (AID 743042; note: nearly all actives have a fitted effect of over 55% in size)
# Method in brief: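 MDA-kb2 cells (human breast carcinoma, stably carrying an MMTV-luciferase reporter responsive to AR and GR) were plated at 3,000 cells/well and preincubated 5 hr at 37C, then given compound plus R1881 agonist for 16 h. ONE-Glo luminescence was read.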
# [16] = qHTS assay to identify small molecule antagonists of the thyroid receptor (TR) signaling pathway - cell viability counter screen (AID 743064); note: nearly all actives have a fitted effect of over 50% in size
# Method in brief: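 GH3.TRE-Luc rat pituitary cells dosed after 4 hr plating, co-stimulated with T3 at 1 nM final, incubated 23.5 h at 37 C. Viability measured in the same wells by CellTiter-Fluor fluorescence after 30 min further at 37 C.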
# [17] = qHTS assay to test for compound auto fluorescence at 460 nm (blue) in HEK293 cell free culture (AID 720681)
# Method in brief: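 Test compounds were pinned into cell-free culture medium (DMEM with 10% FBS) and fluorescence was read directly at Ex/Em 405/460 nm. Signals were expressed as fluorescence equivalents of triamterene, with DMSO vehicle as control.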
# [18] = molecular target: Glucocorticoid receptor (Homo sapiens) (UniProt P04150); test: qHTS assay to identify small molecule agonists of the glucocorticoid receptor (GR) signaling pathway (AID 720691; active = well fitted activation curve with a large enough effect in the signal ratio in the repeat runs, not every such curve was filed as active; inconclusive = weak or mixed curves, or effect the other way; inactive = no such curve, though single readings can be large or run the other way; the % refers to the signal ratio; note: potency is the fitted concentration of half-maximal effect)
# Method in brief: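 Agonist-mode qHTS in HeLa cells stably expressing a glucocorticoid-response-element beta-lactamase reporter. Fluorescence intensity read with FRET substrate (2 h, room temperature) after 18 h compound treatment at 37 C.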
# [19] = qHTS assay for identifying genotoxic compounds that show differential cytotoxicity against isogenic chicken DT40 cell lines with known DNA damage response pathways - Rev3 mutant cell line (AID 743014); note: nearly all actives have a fitted effect of over 55% in size; note: potency is the fitted concentration of half-maximal effect
# [20] = qHTS assay to identify small molecule antagonists of the androgen receptor (AR) signaling pathway using the MDA cell line - cell viability counter screen (AID 743041; note: nearly all actives have a fitted effect of over 45% in size)
# Method in brief: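 In this qHTS counter assay, fluorescence intensity after CellTiter-Fluor addition indicated viability of MDA-kb2 AR-luc cells given compounds and R1881 for 16 h at 37C.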
# Sequence of Androgen receptor (Homo sapiens) (P10275 whole entry, looked up): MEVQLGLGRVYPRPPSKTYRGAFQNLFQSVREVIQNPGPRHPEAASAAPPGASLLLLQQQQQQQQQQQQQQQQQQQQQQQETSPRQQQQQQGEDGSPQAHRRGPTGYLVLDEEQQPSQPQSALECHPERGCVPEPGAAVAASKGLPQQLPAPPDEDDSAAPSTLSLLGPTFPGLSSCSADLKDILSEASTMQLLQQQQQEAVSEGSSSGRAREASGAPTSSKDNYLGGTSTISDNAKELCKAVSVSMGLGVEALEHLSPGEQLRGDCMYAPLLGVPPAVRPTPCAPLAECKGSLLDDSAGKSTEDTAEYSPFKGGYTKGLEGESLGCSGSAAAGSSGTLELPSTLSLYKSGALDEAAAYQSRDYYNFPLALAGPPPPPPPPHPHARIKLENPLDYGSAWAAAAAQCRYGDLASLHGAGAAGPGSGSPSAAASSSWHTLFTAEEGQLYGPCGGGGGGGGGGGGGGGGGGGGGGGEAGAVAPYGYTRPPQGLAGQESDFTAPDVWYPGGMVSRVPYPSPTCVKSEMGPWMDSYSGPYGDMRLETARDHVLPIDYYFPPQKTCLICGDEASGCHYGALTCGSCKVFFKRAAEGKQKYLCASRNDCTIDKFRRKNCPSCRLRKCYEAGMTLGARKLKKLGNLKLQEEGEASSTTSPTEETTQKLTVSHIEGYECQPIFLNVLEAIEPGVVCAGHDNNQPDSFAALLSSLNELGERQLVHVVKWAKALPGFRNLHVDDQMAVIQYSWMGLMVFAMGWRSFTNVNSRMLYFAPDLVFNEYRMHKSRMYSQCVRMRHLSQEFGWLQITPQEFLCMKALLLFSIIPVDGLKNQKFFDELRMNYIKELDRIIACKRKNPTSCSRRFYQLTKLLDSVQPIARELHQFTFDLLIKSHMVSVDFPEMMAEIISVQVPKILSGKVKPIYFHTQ
# Sequence of Glucocorticoid receptor (Homo sapiens) (P04150 whole entry, looked up): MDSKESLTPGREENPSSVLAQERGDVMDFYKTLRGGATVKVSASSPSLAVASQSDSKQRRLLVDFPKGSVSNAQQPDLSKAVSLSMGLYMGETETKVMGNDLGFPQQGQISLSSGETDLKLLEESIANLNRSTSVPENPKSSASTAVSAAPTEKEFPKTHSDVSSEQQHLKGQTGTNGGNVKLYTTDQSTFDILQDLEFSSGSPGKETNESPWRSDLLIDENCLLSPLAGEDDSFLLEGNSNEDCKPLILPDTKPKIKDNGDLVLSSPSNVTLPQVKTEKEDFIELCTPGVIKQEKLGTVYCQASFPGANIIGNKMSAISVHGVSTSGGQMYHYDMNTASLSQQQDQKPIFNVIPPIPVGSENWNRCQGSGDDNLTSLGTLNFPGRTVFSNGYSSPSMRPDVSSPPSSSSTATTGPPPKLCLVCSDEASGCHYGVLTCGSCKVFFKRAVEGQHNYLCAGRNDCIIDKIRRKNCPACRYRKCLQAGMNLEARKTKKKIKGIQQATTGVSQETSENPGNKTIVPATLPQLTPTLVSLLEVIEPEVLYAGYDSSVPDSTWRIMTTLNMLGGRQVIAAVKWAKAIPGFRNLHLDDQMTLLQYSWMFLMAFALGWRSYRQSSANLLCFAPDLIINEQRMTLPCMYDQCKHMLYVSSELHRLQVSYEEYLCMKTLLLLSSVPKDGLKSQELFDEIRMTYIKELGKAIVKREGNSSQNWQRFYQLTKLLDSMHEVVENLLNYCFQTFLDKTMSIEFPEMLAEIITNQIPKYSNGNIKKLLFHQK
structure (smiles),measurement,setting,value
CC[N+](CC)(CC)CCOc1cccc(OCC[N+](CC)(CC)CC)c1OCC[N+](CC)(CC)CC,outcome,[1],inactive
same,outcome,[2],inactive
same,outcome,[3],inactive
same,outcome,[4],inactive
same,outcome,[5],inactive
same,outcome,[6],inactive
same,outcome,[7],inactive
same,Potency,[8],inactive
same,outcome,[9],inactive
same,Potency,[10],inactive
same,Potency,[11],inactive
same,outcome,[12],inactive
same,Potency,[13],inactive
same,Potency,[14],inactive
same,outcome,[15],inactive
same,Potency,[16],inactive
CC(C)C1CCC(O)CC1 (configuration not stated),outcome,[17],inactive
same,outcome,[2],inactive
same,outcome,[3],inactive
same,outcome,[4],inactive
same,outcome,[5],inactive
same,outcome,[6],inactive
same,outcome,[7],inactive
same,Potency,[18],inactive
same,Potency,[8],inactive
same,outcome,[9],inactive
same,Potency,[10],inactive
same,Potency,[19],inactive
same,Potency,[11],inactive
same,outcome,[12],inactive
same,Potency,[13],inactive
same,Potency,[14],inactive
same,outcome,[15],inactive
same,Potency,[16],inactive
C[C@@H]1C[C@H]2[C@@H]3C[C@H](F)C4=CC(=O)C(Cl)=C[C@]4(C)[C@@]3(F)[C@@H](O)C[C@]2(C)[C@@]1(O)C(=O)CO,outcome,[1],inactive
same,outcome,[2],inactive
same,outcome,[3],inactive
same,outcome,[4],inactive
same,outcome,[6],inactive
same,outcome,[7],inactive
same,Potency,[18],0.0151 µM [inconclusive] (active)
same,outcome,[9],inactive
same,Potency,[11],29.8 µM (active)
same,outcome,[12],inactive
same,Potency,[13],3.38 µM (active)
same,Potency,[14],0.006 µM (active)
same,Potency,[20],inactive
same,outcome,[15],inactive
same,Potency,[16],inactive
CCOC(=O)CCC(=O)OCC,outcome,[1],inactive
same,outcome,[2],inactive
same,outcome,[3],inactive
same,outcome,[4],inactive
same,outcome,[5],inactive
same,outcome,[6],inactive
same,outcome,[7],inactive
same,Potency,[8],inactive
same,outcome,[9],inactive
same,Potency,[19],68.5 µM (active)
same,outcome,[12],inactive
C=C(C)C(=O)OCC1CCCO1 (configuration not stated),outcome,[1],inactive
same,outcome,[2],inactive
same,outcome,[3],inactive
same,outcome,[4],inactive
same,outcome,[5],inactive
same,outcome,[6],inactive
same,outcome,[7],inactive
same,Potency,[18],inactive
same,Potency,[8],inactive
same,outcome,[9],inactive
same,Potency,[10],inactive
same,Potency,[11],inactive
same,outcome,[12],inactive
same,Potency,[16],inactive
CCCCCC(=O)OCCc1ccccc1,outcome,[1],inactive
same,outcome,[2],inactive
same,outcome,[3],inactive
same,outcome,[4],inactive
same,outcome,[5],inactive
same,outcome,[6],inactive
same,outcome,[7],inactive
same,Potency,[18],inactive
same,Potency,[8],inactive
same,outcome,[9],inactive
same,Potency,[10],inactive
same,Potency,[11],inactive
same,outcome,[12],inactive
same,Potency,[20],inactive
same,Potency,[16],inactive
C[C@H]1[C@H](NC(=O)/C(=N/OC(C)(C)C(=O)O)c2csc(N)n2)C(=O)N1S(=O)(=O)O (stereo in doubt),"fluorescence, % of fluorescein",[1],0.0034% [at 18.6 µM]
same,activity change,[2],0.008% [at 18.6 µM]
same,"fluorescence, % of fluorescent control",[3],0.271% [at 18.6 µM]
same,"fluorescence, % of Rose Bengal",[4],0.467% [at 18.6 µM]
same,"fluorescence, % of fluorescent control",[5],0.104% [at 18.6 µM]
same,"fluorescence, % of fluorescein control",[6],0.102% [at 18.6 µM]
same,"fluorescence, % of fluorescent control",[7],0.0116% [at 18.6 µM]
same,Potency,[18],inactive
same,Potency,[8],inactive
same,outcome,[9],inactive
same,Potency,[10],inactive
same,Potency,[19],inactive
same,Potency,[11],inactive
same,outcome,[12],inactive
same,Potency,[20],inactive
NO,outcome,[17],inactive
same,outcome,[2],inactive
same,outcome,[4],inactive
same,outcome,[5],inactive
same,outcome,[6],inactive
same,outcome,[7],inactive
same,outcome,[9],inactive
same,Potency,[10],inactive
same,Potency,[19],inactive
same,Potency,[11],inactive
same,outcome,[12],inactive
same,Potency,[20],inactive
same,Potency,[16],inactive
